Potency and affinity values are given separately. Calls of active or inactive are those of the source.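 Rule for the calls: active = average duplicate choline uptake below buffer control mean minus 3 SD, with a fitted dose curve; inactive = the rest.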
Molecular target: High affinity choline transporter 1 (Homo sapiens) (UniProt Q9GZV3)
Test: human choline transporter radiolabel uptake blockers – cell-based, 3H-choline uptake, CHT LV-AA trafficking mutant, CRC, dose response (AID 602208)
Conditions: HEK293 CHT LV-AA cells

Chain of High affinity choline transporter 1 (Homo sapiens) (Q9GZV3 whole entry, looked up): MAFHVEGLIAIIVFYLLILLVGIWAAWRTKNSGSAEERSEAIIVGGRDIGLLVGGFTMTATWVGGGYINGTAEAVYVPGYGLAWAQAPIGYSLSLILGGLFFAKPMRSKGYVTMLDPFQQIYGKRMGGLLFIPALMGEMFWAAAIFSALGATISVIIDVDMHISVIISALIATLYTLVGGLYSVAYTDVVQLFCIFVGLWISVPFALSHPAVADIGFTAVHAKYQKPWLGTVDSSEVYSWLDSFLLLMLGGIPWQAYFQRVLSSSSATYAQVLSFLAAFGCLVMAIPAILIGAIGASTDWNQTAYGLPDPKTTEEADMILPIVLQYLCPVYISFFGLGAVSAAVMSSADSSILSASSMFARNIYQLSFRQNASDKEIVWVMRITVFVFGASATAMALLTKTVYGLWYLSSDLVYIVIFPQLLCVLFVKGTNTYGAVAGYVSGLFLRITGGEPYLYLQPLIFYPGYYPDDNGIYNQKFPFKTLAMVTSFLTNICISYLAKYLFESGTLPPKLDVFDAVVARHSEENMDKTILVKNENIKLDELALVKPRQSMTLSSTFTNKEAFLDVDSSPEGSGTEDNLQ

outcome, inactive:
Cc1cc(NS(=O)(=O)c2ccc(NC(=O)c3ccc(Cl)cc3Cl)cc2)no1
Cc1cc(NS(=O)(=O)c2ccc(NC(=O)C(C)Oc3cccc(C)c3C)cc2)nc(C)n1 (configuration not stated)
CCN(CC)S(=O)(=O)c1cc(C(=O)Nc2nncs2)c(Cl)cc1Cl
COc1cc(NS(=O)(=O)c2ccc(NC(=O)c3ccc(Cl)cc3Cl)cc2)ncn1
Cc1cc(C)c(C(=O)Nc2ccc(S(=O)(=O)Nc3ccccn3)cc2)c(C)c1
CCc1cccc(CC)c1NC(=O)c1cccc(S(=O)(=O)N2CCN(C)CC2)c1
CC1CCCCC1NC(=O)c1cccc(S(=O)(=O)N2CCN(C)CC2)c1 (configuration not stated)

Source: PubChem BioAssay AID602208 (Johns Hopkins Ion Channel Center, 2012)
